In PubChem BioAssay AID588 (National Center for Advancing Translational Sciences (NCATS), 2007):
Out of some 59,000 compounds screened, about 25 (0.04%) were called active. No rule for the calls is given here. For the sample, actives were picked, then their nearest neighbours and some compounds at random.

Test: qHTS Assay for Spectroscopic Profiling in Resorufin Spectral Region
Conditions: Compound fluorescence, resorufin region 547/598 nm, buffer
From the text: NIH Molecular Libraries Screening Centers Network [MLSCN] NIH Chemical Genomics Center [NCGC] […] Occasionally, the artifactual effect may originate from the compound#s own spectral or other biophysical properties which generally tend to track its assay concentration. Pre-screening/profiling the library with respect to the compounds# spectral properties should help one exclude false positives early on. While the most informative fluorescent profiling data set is obtained by performing a full excitation and emission scan of each well by using a monochromator-based plate reader, such an approach is practical only on a very limited scale as scanning each well requires long time. An alternative approach, applied here, is to perform plate reader scans using selected excitation and emission wavelength pairs to generate a multidimensional relational database that correlates compound concentration and the respective relative fluorescence intensity at a given wavelength set. A standard curve of resorufin present on each plate as six-point concentration series, was used to compute a normalized fluorescence response, termed dye-equivalent concentration, for each compound at each concentration.
NCGC Assay Protocol Summary: Buffer: 100 mM Tris buffer, pH 8.0 Dye standard plate: The wells in columns 1 through 4 of a Kalypsys polypropylene 1536-well compound plate were filled with standard solutions of fluorophore corresponding to the spectral region of interest. Solutions of resorufin were placed in the following wells: M1, N1: 3 mM, M2, N2: 300 uM, M3, N3: 30 uM, M4, N4: zero (DMSO), O1, P1: 3 uM, O2, P2: […], O3, P3: 300 nM, O4, P4: zero (DMSO). Assay Steps: Six uL of buffer were dispensed to 1536-well Greiner black plates. Compounds and dye standards (23 nL) were transferred via Kalypsys PinTool. The plates were incubated for 15 min at room temperature, and then read on ViewLux (Perkin-Elmer) High-throughput CCD imager using 547 nm and 598 nm excitation and emission filter set. Keywords: NIH Roadmap, MLSCN, MLI, MLSMR, qHTS, NCGC, Resorufin, Fluorescent Profiling.
For `CCS(=O)(=O)N1CCC(C(=O)N2CCN(c3ccccc3)CC2)CC1`, the max dye-equivalent concentration was “inactive”.
For `Cc1ccc(S(=O)(=O)N2CCC(C(=O)N[C@@H](C)C(=O)NCCc3ccccc3)CC2)cc1`, the max dye-equivalent concentration was “inactive”.
For `CCCCn1c(SCc2ncc(-c3ccccc3)o2)nc2cc(S(N)(=O)=O)ccc21`, the max dye-equivalent concentration was “inactive”.
For `CCOC(=O)C1CCN(C(=O)CC2C(=O)N(Cc3ccccc3)C(C)c3nc4ccccc4n32)CC1` (centres undefined), the max dye-equivalent concentration was “inactive”.
For `Nc1ccc2[nH]cc(CCC(=O)O)c2c1`, the max dye-equivalent concentration was “inactive”.
With `O=C(O)C1OC(C(=O)O)C2C1C(F)(F)C2(F)F` (centres undefined) the max dye-equivalent concentration was “inactive”.
For `Cc1ccc(C)n1C(Cc1ccccc1)C(=O)O` (centres undefined), the max dye-equivalent concentration was “inactive”.
With `O=C(CN1CCOCC1)Nc1ccc(NC(=O)CN2CCOCC2)c(Cl)c1` the max dye-equivalent concentration was “inactive”.
For `c1ccc2c(Nc3ccncc3)nc(-c3ccc4c(c3)OCO4)nc2c1`, the max dye-equivalent concentration was “inactive”.
For `Cc1ccccc1CSc1nnc(-c2cccnc2)n1N`, the max dye-equivalent concentration was “inactive”.
For `Cc1ccc(S(=O)(=O)NCCN2CCOCC2)cc1C`, the max dye-equivalent concentration was “inactive”.
In the case of `CC(C)C(c1nnnn1C1CCCC1)N1CCN(c2ccccc2F)CC1` (centres undefined), the max dye-equivalent concentration is reported as “inactive”.
For `Cc1cccc(-n2c(N)cc(=O)nc2SC(C)C(=O)NC2CCCCC2)c1` (centres undefined), the max dye-equivalent concentration was “inactive”.
With `Cc1c(-c2nn(C)c(=O)c3ccccc23)oc2ccc(F)cc2c1=O` the max dye-equivalent concentration was “inactive”.
In the case of `Cc1cccc2nc(CNc3ccc(F)cc3)cn12`, the max dye-equivalent concentration is reported as “inactive”.
With `CC(=O)OC(C(=O)NCCc1ccccc1)c1cccnc1` (centres undefined) the max dye-equivalent concentration was “inactive”.
With `Cc1ccc(C(=O)NCC(=O)O)cc1S(=O)(=O)N1CCCCC1` the max dye-equivalent concentration was “inactive”.
In the case of `Cc1ccc(NC(=O)NCC(c2cccnc2)N2CCOCC2)cc1` (centres undefined), the max dye-equivalent concentration is reported as “inactive”.
For `COc1ccc(CN2C(=O)CN=C2Nc2ccc(C)cc2C)cc1`, the max dye-equivalent concentration was “inactive”.
For `CNc1ncnc2ccc(-c3cccc(NS(C)(=O)=O)c3)cc12`, the max dye-equivalent concentration was “inactive”.
For `CCCCOc1ccc(C(C)(O)CCN2CCOCC2)cc1` (centres undefined), the max dye-equivalent concentration was “inactive”.
With `O=C(c1ccc2c(c1)C(=O)N(c1ccc(Cl)cc1)C2=O)N1CCN(c2ccccn2)CC1` the max dye-equivalent concentration was “inactive”.
With `COc1cc(OC)c(C(=O)NC2CC(C)(C)NC(C)(C)C2)cc1OC` the max dye-equivalent concentration was “inactive”.
In the case of `CCOCCc1c(O)nc(SCC(=O)NCc2ccco2)[nH]c1=O`, the max dye-equivalent concentration is reported as “inactive”.
In the case of `Cc1cc(C)c(C)c(S(=O)(=O)Nc2ccc(O)cc2)c1C`, the max dye-equivalent concentration is reported as “inactive”.
With `COc1ccccc1N1CCN(C(=O)c2c(-c3c(Cl)cccc3Cl)noc2C)CC1` the max dye-equivalent concentration was “inactive”.
For `Cc1nc(NC(CC(C)C)C(=O)O)c2nc(C)oc2n1` (centres undefined), the max dye-equivalent concentration was “inactive”.
With `COc1ccc(S(=O)(=O)NC(CC(=O)NCc2ccccc2OC)c2ccco2)cc1` (centres undefined) the max dye-equivalent concentration was “inactive”.
With `O=C(NCc1ccco1)c1cc2sccc2n1Cc1ccc(F)cc1` the max dye-equivalent concentration was “inactive”.
In the case of `C[C@@H]1C[C@H]2[C@@H]3C[C@H](F)C4=CC(=O)C=C[C@@]4(C)[C@]3(F)[C@H](O)C[C@]2(C)[C@@]1(O)C(=O)CO`, the max dye-equivalent concentration is reported as “inactive”.
In the case of `COCCn1c(=O)c(-c2ccc(OC)cc2)nc2cnc(Oc3cccc(Cl)c3)nc21`, the max dye-equivalent concentration is reported as “inactive”.
With `CCC(=O)N(Cc1cc2cc(OC)ccc2[nH]c1=O)c1ccccc1C` the max dye-equivalent concentration was “inactive”.
For `CCCCNC(=O)c1ccccc1NC(=O)c1ccccc1N(C)S(C)(=O)=O`, the max dye-equivalent concentration was “inactive”.
With `COc1ccc(-n2c(SCC(=O)NCc3cccs3)nnc2-c2ccoc2C)cc1` the max dye-equivalent concentration was “inactive”.
In the case of `COCCn1c(=O)c(-c2cccs2)nc2cnc(N3CCN(C)CC3)nc21`, the max dye-equivalent concentration is reported as “inactive”.
With `O=C(Nc1cnccn1)c1cccnc1` the max dye-equivalent concentration was “inactive”.
With `CCNc1ncc2nc(CCc3ccccc3)c(=O)n(-c3ccc(OC)cc3)c2n1` the max dye-equivalent concentration was “inactive”.
With `COc1ncc2nc(-c3ccc(Cl)cc3)c(=O)n(C)c2n1` the max dye-equivalent concentration was “inactive”.
With `COc1ccc(-n2c(=O)c(-c3cn(C)c4ccccc34)nc3cnc(OC)nc32)cc1` the max dye-equivalent concentration was “inactive”.
With `Cc1ccc(N2CCN(c3ccc(C)cc3)C2c2ccccn2)cc1` the max dye-equivalent concentration was “inactive”.
For `C[N+]1(CCNC(=O)/C=N/O)CCCCC1`, the max dye-equivalent concentration was “inactive”.
In the case of `CCOC(=O)c1c(C)[nH]c(C)c1C(=O)CSc1nc(N)cc(N)n1`, the max dye-equivalent concentration is reported as “inactive”.
For `CC(C)(C)c1cc(C(=O)NCc2cccnc2)ccn1`, the max dye-equivalent concentration was “inactive”.
For `Cc1c(C(=O)CN2CCOCC2)[nH]c2ccccc12`, the max dye-equivalent concentration was “inactive”.
In the case of `CCOc1ccc(Cn2c(SCCCCC#N)nc3c2c(=O)n(C)c(=O)n3C)cc1OCC`, the max dye-equivalent concentration is reported as “inactive”.
With `COc1cccc2cc(C(=O)N(C)C)c(=O)oc12` the max dye-equivalent concentration was “inactive”.
In the case of `NS(=O)(=O)c1cc2c(cc1Cl)NC(C(Cl)Cl)NS2(=O)=O` (centres undefined), the max dye-equivalent concentration is reported as “inactive”.
For `O=C(Cn1c(=S)nc2ccccn21)N1CCc2ccccc2C1`, the max dye-equivalent concentration was “inactive”.
For `COc1cccc(OCC(O)CN2CCN(CCO)CC2)c1` (centres undefined), the max dye-equivalent concentration was “inactive”.
For `O=C(CSc1nc2ccccc2o1)N1CCN(c2ccccc2)CC1`, the max dye-equivalent concentration was “inactive”.
In the case of `COc1ccccc1C1/C(=C(/O)c2ccc(OC(C)C)cc2)C(=O)C(=O)N1c1cc(C)on1` (centres undefined), the max dye-equivalent concentration is reported as “inactive”.
With `CCOC(=O)N1CCN(C(=O)c2nn(-c3ccc(C)cc3)c(=O)c3c2c2ccccc2n3C)CC1` the max dye-equivalent concentration was “inactive”.
In the case of `CCOC(=O)N1CCN(C(=O)Cc2ccc(-n3c(=S)[nH]c4ccccc4c3=O)cc2)CC1`, the max dye-equivalent concentration is reported as “inactive”.
For `Cc1ccc(NC(=O)CN2CCC3(O)CCCCC3C2c2ccc3c(c2)OCO3)c(C)c1` (centres undefined), the max dye-equivalent concentration was “inactive”.
In the case of `O=S(=O)(NCc1ccccn1)c1ccc(Br)s1`, the max dye-equivalent concentration is reported as “inactive”.
In the case of `Cc1noc(NS(=O)(=O)c2ccc(N3CC(O)=C(c4ccccc4)C3=N)cc2)c1C`, the max dye-equivalent concentration is reported as “inactive”.
In the case of `CCC(C)(C)n1nnnc1C(c1ccccc1OC)N1CCSCC1` (centres undefined), the max dye-equivalent concentration is reported as “inactive”.
For `CCCOC(=O)C1=C(C)NC2=C(C(=O)C(C(=O)OC)C(C)C2)C1c1ccc(N(C)C)cc1` (centres undefined), the max dye-equivalent concentration was “inactive”.
For `CCOc1ccccc1-n1c(SCC(=O)NCc2ccco2)nnc1-c1ccncc1`, the max dye-equivalent concentration was “inactive”.
With `O=C1[C@@H]2C(Cc3ccc(O)cc3)NC3(C(=O)Nc4ccc(F)cc43)[C@@H]2C(=O)N1c1ccc(F)cc1` (some centres undefined) the max dye-equivalent concentration was “inactive”.
With `Cn1c(SCc2c(F)cccc2Cl)nnc1-c1cnccn1` the max dye-equivalent concentration was “inactive”.
In the case of `CCC(=O)Nc1cccc(NC(=O)CSc2nnnn2C2CCCC2)c1`, the max dye-equivalent concentration is reported as “inactive”.
With `CCOc1ccc(N(CC(=O)NCc2ccc(OC)cc2)S(=O)(=O)c2c(C)noc2C)cc1` the max dye-equivalent concentration was “inactive”.
With `CCC(=O)N1CCc2cc(S(=O)(=O)NC(C(=O)N3CCc4ccccc4C3)C(C)C)ccc21` (centres undefined) the max dye-equivalent concentration was “inactive”.
